Source: paper PMC4336329 (PLoS ONE, 2015)
Among all 310,000 compounds or so, about 14,000 (4.5%) showed an effect of 50% or more. Effects have a minus sign here. This is one part of a sample in which strong results are shown more often than they occur.

Target: human ether-à-go-go-related gene (hERG) potassium channel (human, UniProt Q12809)
Assay: primary screen, population patch clamp on CHO cells stably expressing hERG; higher = less effect of the substance
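Also: peak tail current of the secondary pulse compared with the same well before compound.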

Chain of human ether-à-go-go-related gene (hERG) potassium channel (Q12809 whole entry, looked up): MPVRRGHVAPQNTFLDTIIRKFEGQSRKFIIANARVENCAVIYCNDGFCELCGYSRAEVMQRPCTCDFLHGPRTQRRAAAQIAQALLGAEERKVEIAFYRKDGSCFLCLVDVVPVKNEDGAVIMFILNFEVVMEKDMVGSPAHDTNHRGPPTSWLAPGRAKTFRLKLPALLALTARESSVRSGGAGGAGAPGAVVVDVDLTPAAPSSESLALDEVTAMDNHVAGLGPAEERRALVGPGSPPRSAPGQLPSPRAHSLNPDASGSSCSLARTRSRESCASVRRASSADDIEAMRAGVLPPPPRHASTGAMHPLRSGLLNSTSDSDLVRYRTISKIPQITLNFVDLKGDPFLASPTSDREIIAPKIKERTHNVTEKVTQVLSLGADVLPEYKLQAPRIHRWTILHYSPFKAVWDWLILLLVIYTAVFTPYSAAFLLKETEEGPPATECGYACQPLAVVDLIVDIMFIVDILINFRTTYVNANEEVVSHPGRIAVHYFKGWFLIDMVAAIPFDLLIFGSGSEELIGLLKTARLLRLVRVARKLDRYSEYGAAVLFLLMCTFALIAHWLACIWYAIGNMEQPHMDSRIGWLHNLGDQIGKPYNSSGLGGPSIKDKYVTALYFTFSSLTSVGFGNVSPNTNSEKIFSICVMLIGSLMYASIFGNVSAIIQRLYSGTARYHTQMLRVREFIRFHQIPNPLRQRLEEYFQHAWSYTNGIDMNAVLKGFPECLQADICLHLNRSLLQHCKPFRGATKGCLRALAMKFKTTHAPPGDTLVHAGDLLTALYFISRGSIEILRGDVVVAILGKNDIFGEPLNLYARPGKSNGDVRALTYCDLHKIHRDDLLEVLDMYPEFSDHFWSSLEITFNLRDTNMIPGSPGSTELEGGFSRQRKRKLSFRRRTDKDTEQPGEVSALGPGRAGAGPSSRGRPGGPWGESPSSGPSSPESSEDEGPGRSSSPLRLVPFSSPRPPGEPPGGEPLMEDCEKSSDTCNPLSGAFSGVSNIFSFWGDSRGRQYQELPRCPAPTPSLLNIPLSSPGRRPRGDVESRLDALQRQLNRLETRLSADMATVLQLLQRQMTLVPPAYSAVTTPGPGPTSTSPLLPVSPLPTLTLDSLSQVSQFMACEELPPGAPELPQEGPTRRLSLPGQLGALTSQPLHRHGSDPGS

| Structure (SMILES) | hERG current change (%, negative = inhibition) at 10uM [%] |
| --- | --- |
| Cl.O=C(CN1CCC(NC(=O)c2ccccc2Cl)CC1)NCc1ccco1 | -2.98 |
| CCOCCCNC(=S)N1CCCN(c2nc3cc(C)c(C)cc3cc2C#N)CC1 | -36.4 |
| COc1ccc(-n2nc(C(=O)NCC(=O)N3CCN(c4ccccc4OC)CC3)c3ccccc3c2=O)cc1OC | -34.5 |
| CC(C)Oc1ccc(C(=O)Nc2c3c(nn2-c2ccccc2)CS(=O)(=O)C3)cc1 | -65.9 |
| CCCN(CCC)CC(O)COc1ccc2c(c1)OCO2.Cl (stereo not shown) | -28.8 |
| CC(=O)c1cccc(NC(=O)NCc2cccnc2)c1 | 12.2 |
| Cc1ccc(Nc2nc(N)c3ccccc3n2)cc1Cl.Cl | 9.26 |
| CC(=O)Nc1ccc(S(=O)(=O)NCc2ccc3[nH]c(C)cc3c2)cc1 | 21 |
| Cc1ccc(N2C(=O)CC(Nc3ccc(Cl)c(S(=O)(=O)N(C)C)c3)C2=O)c(C)c1 (stereo not shown) | -4.31 |
| COc1cccc(NC(=O)CCNS(=O)(=O)c2ccc3c(c2)CC(C)N3C(=O)C2CC2)c1 (stereo not shown) | -5.18 |
| O=C(c1ccco1)N1CCN(C(=O)c2cc(-c3ccc(F)cc3)no2)CC1 | -65.1 |
| CC(=O)Nc1ccc(NC(=O)CSc2ccc(-c3ccco3)nn2)cc1 | -2.54 |
| CC1=CSC2=NC(C(F)(F)F)(C(F)(F)F)NC(=O)N12 | -1.5 |
| COc1cc(CNS(=O)(=O)CCl)cc(OC)c1OC | 12.7 |
| CCC(=O)NCCc1nc2cc(NC(=O)c3ccc(F)cc3)ccc2n1C | 1.29 |
| COc1cc(NC(=O)COC(=O)/C=C/c2ccc(Cl)cc2Cl)cc(OC)c1 | 5.23 |
| C=CCSc1nnc(CNC(=O)c2ccccc2C)n1C(C)C | 5.68 |
| Cc1nc(SC2CC(=O)N(c3ccccc3)C2=O)nc2c1CCCC2 (stereo not shown) | -3.22 |
| COc1ccc(Oc2nnnn2-c2ccccc2)cc1 | -16.6 |
| CCc1ccc(OCC(=O)N2CCN(CC(=O)Nc3ccccc3Cl)CC2)cc1 | -80.7 |
| CCOc1nc(Nc2ccc(F)cc2)nc(N2CCN(c3ccc(OC)cc3)CC2)n1 | -14.7 |
| COc1ccc(/C(C)=N/NC(=O)C(NC(=O)c2ccccc2)c2n[nH]c(=O)c3ccccc23)c(OC)c1 (stereo not shown) | 4.11 |
| COc1ccc(CNC(=O)N2CCN(c3ccc(F)cc3)CC2)cc1Cl | -26.1 |
| COc1ccc(-c2cc(C#N)nc(N3CCN(c4ccccc4)CC3)n2)cc1 | 3.41 |
| Cc1ccccc1OCCC(=O)OCC(=O)N1CCN(S(=O)(=O)c2ccc(Cl)cc2)CC1 | -13.1 |
| Cc1ccccc1N1CCN(Cc2ccc3c(c2)OCO3)CC1 | -31.2 |
| Cn1c(SCc2nc3ccccc3s2)nnc1-c1cccs1 | -36 |
| c1ccc(-c2nnc3ccc(N4CCC5(CC4)OCCO5)nn23)cc1 | -46.8 |

| Structure (SMILES) | hERG current change (%, negative = inhibition) at 10uM [%] |
| --- | --- |
| COc1cc(NC(=O)Nc2ccccc2OC)c(OC)cc1NC(=O)CN1CCCCC1 | 1.04 |
| O=C(Nc1ccccc1)OCC1CCCN2CCCCC12 (stereo not shown) | -39.4 |
| O=C1N(Cc2cccnc2)C[C@@H]2C[C@@H](c3ccccc3C(F)(F)F)N3CCC[C@@]123 | -11.2 |
| CCc1ccc(N(C(C)=O)C2C=CS(=O)(=O)C2)cc1 (stereo not shown) | -6.3 |
| O=C(N/C(=C/c1ccc(Cl)cc1)C(=O)N1CCCC1)c1ccccc1 | -8.81 |
| O=C1C(=O)N(CCS(=O)(=O)c2ccccc2)c2ccc(F)cc21 | 8.67 |
| COc1ccccc1-c1nnc(SCC(=O)Nc2nc(-c3ccccc3)cs2)n1C | -71.8 |
| COc1ccccc1N1CCN(C2CCN(C3CCC(c4ccccc4)CC3)CC2)CC1.O=C(O)C(=O)O (stereo not shown) | -74.1 |
| CC1CCC(C(C)C)C(OC(=O)C[n+]2cc(-c3ccc(Cl)cc3)n3c2CCC3)C1.[Cl-] (stereo not shown) | -77.1 |
| CCN(CC)CCN(C)Cc1nc(C(c2ccccc2)c2ccccc2)no1 | -57.7 |
| Cc1ccc(OCC(O)CN2CCC(Cc3ccccc3)CC2)c(C)c1.Cl (stereo not shown) | -75.2 |
| C/C(Cl)=C\Cn1c(NCCc2ccccc2)nc2c1c(=O)n(C)c(=O)n2C | -9.3 |
| COc1ccc(/C=N/NC(=O)c2cccnc2)cc1CN1CCN(c2ccc(F)cc2)CC1 | -51 |
| C=C(C)CCC(C)N1CCC(n2nccc2NC(=O)CCCc2ccccc2)CC1 (stereo not shown) | -74.2 |
| CCN(CC)CC(O)COc1ccccc1C(=O)CCc1ccccc1 (stereo not shown) | -3.49 |
| Cc1ccc(Cl)c(OCC(=O)Nc2ccccc2N2CCCCC2)c1 | 5.15 |
| Cc1ccccc1NC(=O)C1CCCN(S(=O)(=O)c2ccc3c(c2)C(C)(C)C(=O)N3C)C1 (stereo not shown) | 6.82 |
| CCN1CCN(c2c(Cl)cccc2NC(=O)c2ccco2)CC1 | -73.4 |
| COc1ccc(S(=O)(=O)N2CCCCCC2)cc1C(=O)N(C)Cc1ccc(C)cc1 | -40.3 |
| Cc1ccc(N(C(=O)CCC(=O)Nc2ccccn2)C(C(=O)NC(C)C)c2ccc(F)cc2)cc1 (stereo not shown) | 21.4 |
| COc1ccc(C(=O)NC(C)CCc2ccccc2)cc1 (stereo not shown) | -2.64 |
| COc1ccc(NC(=O)C23CC4CC(C2)CC(n2cnc(Br)n2)(C4)C3)c(OC)c1 | -23.4 |
| O=C(Nc1cc(S(=O)(=O)N2CCOCC2)ccc1-n1cncn1)c1ccc(Cl)cc1 | -50.4 |
| c1ccc(C[C@H]2CN=C(Nc3ccccc3)N2CCC2CCCC2)cc1 | -70.4 |
| CCc1noc(C)c1C(=O)N1CCCC(CCC(=O)NCc2cccc(OC)c2)C1 (stereo not shown) | 20.2 |
| CC(C)Cc1nnc(NC(=O)C23CC4CC(CC(C4)C2)C3)s1 | 5.58 |
| CCOc1ccc2nc(Cl)c(C3CC(c4ccco4)=NN3S(C)(=O)=O)cc2c1 (stereo not shown) | -41.1 |
